High-throughput results (PubChem BioAssay)
IDH1 R132H inh: human IDH1 R132H inhibition; IDH1-R132H enzyme, NADPH consumption, diaphorase/resazurin fluorescence; Potency, µM (top dose mostly 76.6 µM), without a hit: top-dose activity change, negative = inhibition, actives largely listed as inhibitors; 390,000 compounds, 0.093% hits; AID 602179; active means well fitted inhibition curve with a large enough effect; inconclusive means small, poorly fitted or top-dose-only effect; inactive means no such curve, though single readings can be large or run the other way; further: potency means the concentration at half of the fitted maximal effect; on the % scale 0 is the no-effect control and ±100 the full control effect; nearly all actives have a fitted effect of over 65% in size
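IDH1-R132H (0.5 ug/mL) preincubated 30 min with compound, then NADPH (0.016 mM) and alpha-KG (2 mM) added; 80 min at RT, pH 7.5. Remaining NADPH coupled via diaphorase/resazurin to fluorescence (540/590 nm); concentration-response curves normalized to no-enzyme control.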
MLL CXXC-DNA inh: MLL CXXC-DNA interaction inhibition. MLL-CXXC / FITC-HOXA9 DNA fluorescence polarization. 290,000 compounds, 0.037% hits. Potency, µM (doses to about 115 µM), for the others: at the top dose activity change, negative = inhibition, hits mostly inhibitors; active means well fitted inhibition curve with a large enough effect in the polarisation, with a control signal flat, not every such curve was filed as active; inconclusive means small, poorly fitted or top-dose-only effect, or effect the other way, or a change in a side signal; inactive means no such curve, though single readings can be large or run the other way; the % refers to the polarisation; further: potency means the concentration at half of the fitted maximal effect
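Purified MLL-CXXC (added from a 7 uM solution) was preincubated 5 min at ambient with pinned compounds in 50 mM Tris-HCl pH 7.5, 50 mM NaCl, 1 mM DTT, 0.05% BSA. Fluorescein-labeled HOX-A9 DNA (50 nM solution) followed, 30 min, then polarization read.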
Menin MLL FP TR: menin-MLL binding inhibition, Texas Red mutant peptide; O00255; AID 1768; 270,000 compounds, 0.23% hits; Potency, µM (titrated, usually from 61.6 µM), without a hit: at the highest dose FP activity change, negative = inhibition, usual class: inhibitors; Menin + Texas Red MLL mutant peptide, fluorescence polarization; active means well fitted inhibition curve with a large enough effect in the polarisation, with a control signal flat, not every such curve was filed as active; inconclusive means small, poorly fitted or top-dose-only effect, or effect the other way, or a change in a side signal; inactive means no such curve, though single readings can be large or run the other way; the % refers to the polarisation; further: potency means the concentration at half of the fitted maximal effect; % of control where 0% means no effect
Target sequence (O00255 whole entry, looked up): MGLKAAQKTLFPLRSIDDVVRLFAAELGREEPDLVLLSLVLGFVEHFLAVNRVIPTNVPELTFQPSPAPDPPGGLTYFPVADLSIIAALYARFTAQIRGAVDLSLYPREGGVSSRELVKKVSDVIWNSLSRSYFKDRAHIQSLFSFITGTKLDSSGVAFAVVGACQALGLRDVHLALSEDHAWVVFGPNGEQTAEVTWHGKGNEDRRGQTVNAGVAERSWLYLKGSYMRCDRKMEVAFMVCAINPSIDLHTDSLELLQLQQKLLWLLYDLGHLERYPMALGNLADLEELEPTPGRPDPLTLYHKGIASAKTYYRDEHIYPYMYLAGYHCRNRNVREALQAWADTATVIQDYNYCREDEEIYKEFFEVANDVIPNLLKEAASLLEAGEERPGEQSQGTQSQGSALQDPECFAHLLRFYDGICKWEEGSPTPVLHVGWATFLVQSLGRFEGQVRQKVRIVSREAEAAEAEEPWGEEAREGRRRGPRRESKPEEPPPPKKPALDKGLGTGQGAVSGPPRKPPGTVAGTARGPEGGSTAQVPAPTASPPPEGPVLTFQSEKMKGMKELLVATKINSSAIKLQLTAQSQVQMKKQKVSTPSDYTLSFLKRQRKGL
pAkt inh: blocks phosphorylation of Akt; Neuro2A IGF-stimulated pAkt S473 HTRF, 20 min; hits give low values; activity change, % for hits at 50 µM; 360,000 compounds, 0.32% hits; in the data active means activity change below about -80%; inconclusive means mostly about -51% to -80%; further: on the % scale 0 is the no-effect control and ±100 the full control effect
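Neuro2A cells (4,500/well, DMEM with 0.5% FBS) were treated with compound at a single 50 µM final concentration, stimulated with 6 nM IGF for 20 min at 37 °C, and lysed. Phospho-Akt Ser473 was read by HTRF as 665/615 ratio ×10^4.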
Menin MLL FP FL: displaces fluorescein MLL peptide from human menin | FP activity change, % at 61.4 µM | 290,000 tested, under 10 active | Fluorescence polarization, fluorescein-MLL peptide displacement from menin; active means well fitted curve in the direction sought with a large enough effect in the polarisation, not every such curve was filed as active; inconclusive means small, poorly fitted or top-dose-only effect, or effect the other way, or a change in a side signal; inactive means no such curve, though single readings can be large or run the other way; the % refers to the polarisation; further: % of control where 0% means no effect
LDHA inh: LDHA (human) enzyme inhibition; activity change, % (values are at about 110 or 230 µM); P00338; 480,000 compounds, 0.15% hits; purified LDHA, NADH/diaphorase-resazurin fluorescence; hits give low values; AID 1347041; in the data active means activity change below about -30%; inconclusive means mostly about -25% to -30%;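 further: plate controls were DMSO wells for no effect and wells without enzyme for full effect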
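Remaining NADH was detected by diaphorase (0.133 mg/mL) converting 37 µM resazurin to fluorescent resorufin, read at 0 and 20 minutes. The preceding 5-minute room-temperature reaction used 2 nM LDHA, 0.2 mM sodium pyruvate and 0.06 mM NADH at pH 7.4.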
Numbers without * were called inactive; i = inactive; ? = inconclusive; . = no result shown. This is a sample that favours compounds with a hit; in the whole collection about 0.54% have one here.

SMILES	IDH1 R132H inh	MLL CXXC-DNA inh	Menin MLL FP TR	pAkt inh	Menin MLL FP FL	LDHA inh
CCC(C)(C(=O)NC1CCCCC1)N(Cc1ccco1)C(=O)c1ccccn1 (configuration not stated)	9%	-1%	0%	-107%*	2	2
CCOc1cc(C2c3c(-c4ccccc4O)n[nH]c3C(=O)N2Cc2cccnc2)ccc1O (configuration not stated)	7%	.	.	.	.	3
COc1cccc(NC(=O)CN(CCc2ccccc2)S(=O)(=O)c2ccc(Cl)cc2)c1	24%	.	.	.	.	-59*
COCCNC(=O)CCn1c(=O)oc2ccccc21	8%	14%	-9%	-109%*	1	-1
Cc1cc(NC(=O)CCC(=O)N(c2cccnc2)C(C(=O)NC2CCCC2)c2ccccc2F)no1 (configuration not stated)	?	-2%	3%	i	3	-2
CCn1c(SCC(=O)NCCOC)nc2sc(C)c(C)c2c1=O	.	14%	-27%	.	3	.
Cc1c(OCc2ccccc2)c(=O)ccn1Cc1ccc(Cl)cc1	3%	22%	4%	-115%*	1	0
CN(C)CC1CCCN1 (configuration not stated)	.	.	.	.	.	-3
CCCN(CCC)Cc1c(C)[nH]c2ccc(Br)cc2c1=O	.	.	.	.	.	-31*
COc1ccc(N(C(=O)c2ccccc2)S(=O)(=O)c2cccs2)cc1	3%	249%	16%	i	0	-2
COc1ccc(/C=N/NC(=O)c2cc(-c3ccccc3OC)nc3ccccc23)cc1COC(C)=O	2%	1%	-5%	i	2	-1
O=C(C1CCN(Cc2cccs2)CC1)N1CCN(Cc2ccc3c(c2)OCO3)CC1	5%	-2%	-10%	i	2	-33*
CCCCc1c(O)c2ccccc2n(CCCC)c1=O	9%	6%	-17%	i	2	-3
O=C(C1=C(Nc2ccc3c(c2)OCO3)c2ccccc2S1(=O)=O)N1CCOCC1	.	.	.	.	.	20
CCN=C1Sc2nc3ccc(OCC)cc3cc2CN1CCOC	-3%	-2%	0%	i	-1	5
O=C1c2ccccc2S(=O)(=O)N1Cc1nc(-c2cc(F)ccc2F)cs1	.	.	.	.	.	0
COc1ccc(/C=N/NC(=O)c2cc(-c3ccc(C)cc3C)nc3ccccc23)cc1COC(C)=O	8%	35%	-4%	-89%*	0	-1
Cc1ccc(C(C)C)c(Oc2nnnn2-c2ccccc2)c1	3%	-3%	19%	i	0	1
CCN(CC)S(=O)(=O)c1cccc(C(=O)OCc2cnc(-c3ccccc3)s2)c1	.	.	.	.	.	-4
O=C1NC(c2ccccc2Cl)Nc2ccccc21 (configuration not stated)	-2%	21%	-2%	-111%*	1	0
CCOc1cccc(OCCCCN2CCOCC2)c1	16%	15%	-16%	-108%*	-2	-20
CCOC(=O)c1ccc(NC(=O)C(=O)NCC2CCCO2)cc1 (configuration not stated)	-2%	0%	8%	-108%*	-2	1
CC(C)Cn1c(SCC(=O)Nc2nccs2)nnc1-c1ccco1	.	.	.	.	.	7
CCC(=O)Nc1cccc(-c2nnc(SCC(=O)NCc3ccco3)n2C)c1	2%	-9%	.	i	4	-31*
COc1ccc(C2C(C(=O)OCC3CCCO3)=C(C)NC3=C2C(=O)CC(c2ccco2)C3)cc1O (configuration not stated)	6%	1%	1%	-113%*	-3	0
SMILES	IDH1 R132H inh	MLL CXXC-DNA inh	Menin MLL FP TR	pAkt inh	Menin MLL FP FL	LDHA inh
Cc1ccc(NC(=O)CSc2nnc(C)c(=O)n2N)cc1	0%	3%	1%	i	0	-6
CCCCCCCNc1cccc(C)c1	1%	-3%	.	i	3	3
COCC(=O)N1CCN(c2oc(-c3cccc(C)c3)nc2S(=O)(=O)c2ccc(F)cc2)CC1	.	.	.	.	.	2
COc1cccc(N2CCN(C(c3ccccn3)c3nnnn3C(C)(C)C)CC2)c1 (configuration not stated)	-4%	-4%	16%	-105%*	-1	0
Cc1cc(C)c2nc(SCC(=O)Nc3sccc3C(N)=O)cc(C)c2c1	.	.	.	.	.	3
Cc1ccc2oc(C(=O)Nc3onc4c3CC(C)CC4)cc(=O)c2c1 (configuration not stated)	.	.	.	.	.	6
Cc1ccc(CN2CCC(N3CC(C)OC(C)C3)CC2)cc1 (configuration not stated)	-2%	-1%	6%	i	22	-32*
CC(=O)N(c1ccc(N(C(C)=O)S(=O)(=O)c2cccs2)cc1)S(=O)(=O)c1cccs1	-1%	19%	-14%	i	3	-88*
Cc1cc(C)c2[nH]c(=O)c(CN(Cc3nnnn3C3CCCC3)C3CCCCC3)cc2c1	1%	-6%	-8%	i	1	-4
CCCCn1c(SCC(=O)Nc2cc(C)on2)nc2ccsc2c1=O	8%	-1%	-13%	-101%*	3	2
CCOC(=O)c1c(NC(=O)CN(CC)CC)sc2c1CCN(C(=O)OCC)C2	-16%	13%	-18%	i	-1	0
O=C(NC1CCCCC1)C(c1ccc2ncccc2c1)N(Cc1ccc(F)cc1)C(=O)c1cccs1 (configuration not stated)	-3%	7%	-11%	i	0	-12
COC(=O)C1=C(C)C(c2ccc(OC)cc2)NC(=O)N1 (configuration not stated)	4%	7%	2%	i	-2	-7
CN1CC[n+]2cnc3ccccc3c21	0%	-7%	5%	i	1	-33*
COc1ccc(CN2C(=O)c3cccnc3C2Nc2ccc(C)cc2)cc1 (configuration not stated)	0%	12%	.	i	4	-6
C[C@H]1C[C@H]2[C@@H]3CCC4=CC(=O)C=C[C@]4(C)[C@@]3(F)[C@@H](O)C[C@]2(C)[C@@]1(O)C(=O)CO	-4%	-1%	-4%	i	4	-7
CC(C)C(NC(=O)OC(C)(C)C)C(=O)N1CCCC1C(=O)NC(Cc1ccccc1)C(N)=O (configuration not stated)	-8%	-1%	.	-112%*	2	2
N#CCCn1cc(/C=C(\C#N)c2nc3ccccc3s2)c(-c2ccc(F)cc2)n1	-2%	5%	8%	-88%*	?	-6
COc1cc2nc(SCc3ccc(C(F)(F)F)cc3)n(Cc3cccs3)c(=N)c2cc1OC	0%	5%	17%	.	4	0
O=S(=O)(NCCc1coc(-c2ccccc2)n1)c1ccccc1	.	.	.	.	.	8
CN(C)C(=S)c1ccc2ccccc2n1	2%	-11%	0%	-120%*	1	0
Cc1cc(C)c(NC(=O)CS(=O)CC(=O)Nc2ccc(N3CCOCC3)cc2)c(C)c1 (configuration not stated)	0%	10%	-10%	i	0	-10
COc1cc(C2C(C(=O)c3ccco3)=C(O)C(=O)N2c2cc(C)on2)cc(Br)c1O (configuration not stated)	8%	6%	21%	-115%*	3	8
O=[N+]([O-])c1cc(S(=O)(=O)N2CCCC2)ccc1O	3%	8%	-3%	i	.	-7
CCn1c(N)c(C(=O)N2CCOCC2)sc1=S	3%	-4%	-4%	-114%*	2	-5
CCCCNC(=O)OCCNC(=O)NC	1%	1%	18%	-83%*	1	-7
COc1ccc(Br)cc1CNc1ccc(N2CCOCC2)cc1	8%	1%	14µM*	i	-11	5
COc1cc(/C=N/NC(=O)c2ccncc2)ccc1OC(=O)c1ccc([N+](=O)[O-])cc1	6%	-13%	6%	-107%*	3	-2
